These results are taken from PubChem BioAssay (Tox21).

A short description of assay [1]: qHTS assay to identify small molecule agonists of the hypoxia (HIF-1) signaling pathway - cell viability counter screen (AID 1224844; calls by dose curve; note: nearly all actives have a fitted effect of over 50% in size; note: potency is the fitted concentration of half-maximal effect). Conditions: HRE-bla ME-180 viability, CellTiter-Glo luminescence, 17 h; series mostly up to 76.8 µM. Summed up:
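Viability counter screen: HRE-bla ME-180 cells plated 5 hrs before compound addition, treated 17 hrs at 37C and 5% CO2, then CellTiter-Glo added after the FRET reporter read; luminescence after 30 min.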

Assay [2] is described as follows: qHTS assay to identify small molecule agonists of H2AX (AID 1224845; active = well fitted activation curve with a large enough effect in the signal ratio in the repeat runs, not every such curve was filed as active; the % refers to the signal ratio). Conditions: CHO-K1 phospho-H2AX Ser139 HTRF, 3 h; series mostly up to 154 µM. Summed up: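 Wild-type CHO-K1 cells, plated overnight, exposed 3hr at 37C to 15 concentrations (0.76% DMSO final). Lysed, then HTRF anti-pH2AX (S139) cryptate and anti-H2AX-d2 antibodies, 24 hr room temperature; 665/620 nm emission read.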

The nature of assay [3]: qHTS assay to identify small molecule agonists of the hypoxia (HIF-1) signaling pathway (AID 1224846; active = well fitted activation curve with a large enough effect in the signal ratio in the repeat runs, not every such curve was filed as active; the % refers to the signal ratio). Conditions: HRE-bla ME-180 cells, beta-lactamase ratio, 17 h; series mostly up to 76.8 µM. Summed up: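 Agonist mode reporter screen. ME-180 cells stably expressing bla under HRE control received test compounds in DMSO for 17 hrs (37C, 5% CO2), and beta-lactamase activity was then detected with the CCF4-AM FRET substrate.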
A general note: Quantitative high-throughput screening tests each substance at several concentrations.

Assay [4] in a line: qHTS assay to identify small molecule agonists of H2AX - cell viability counter screen (AID 1224847; calls by dose curve; note: nearly all actives have a fitted effect of over 30% in size; note: potency is the fitted concentration of half-maximal effect). Particulars: CHO-K1 viability, CellTiter-Glo luminescence, 3 h; series mostly up to 154 µM. Summed up: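 Cytotoxicity counter screen in wild-type CHO-K1 cells: a 3 hr compound treatment at 37C across 15 concentrations, followed by CellTiter-Glo luminescence to gauge viable cells.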

Assay [5] can be described thus: qHTS assay to identify small molecule antagonists of the estrogen related receptor (ERR) signaling pathway from Tox21 library (AID 1224848). Note: nearly all actives have a fitted effect of over 50% in size. Conditions: ERR reporter cell line, luciferase antagonist mode, 18 h; series mostly up to 92.4 µM. Summed up:
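Quantitative high-throughput format: ERR reporter cells (2,000/well) pre-incubated 6 h, treated 18 h at 37 C with compounds in DMSO alongside positive and negative controls, then read by ONE-Glo luminescence.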

Assay [6] in a line: qHTS assay to identify small molecule agonists of the estrogen related receptor (ERR) signaling pathway from Tox21 library (AID 1224849; calls by dose curve; note: nearly all actives have a fitted effect of over 15% in size). Conditions: ERR reporter cell line, ONE-Glo luciferase, 18 h; at 92.4 µM (top of the series). Summed up:
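Quantitative HTS in agonist format: NTP ERR cell line, compounds transferred in DMSO after 6 h plating, 18 h incubation at 37 C, ONE-Glo luminescence endpoint.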

Assay [7] is described as follows: qHTS RealTime-Glo MT Cell Viability Assay in HepG2 cells - 24 hour (AID 1224867). Note: nearly all actives have a fitted effect of over 50% in size. Particulars: RealTime-Glo luminescence; series mostly up to 76.8 µM. Summed up: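 Cells + NanoLuc/prosubstrate dispensed (600 cells/well) → 5 h at 37 C/5% CO2 → compounds in DMSO transferred → 40 h incubation at 37 C, luminescence read at 0, 8, 16, 24, 32, 40 h.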
The nature of assay [8]: qHTS RealTime-Glo MT Cell Viability Assay in HEK293 cells - 32 hour (AID 1224868). Note: nearly all actives have a fitted effect of over 50% in size. Note: potency is the fitted concentration of half-maximal effect. Particulars: RealTime-Glo luminescence; series mostly up to 76.8 µM. Summed up:
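Tox21 10K qHTS, HEK293, 600 cells/well, RealTime-Glo reagent co-dispensed with cells; 5 h preincubation, compound by pintool, 37 C, luminescence at 0–40 h.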

Assay [9] can be described thus: A CellTox Green Cytotoxicity Assay to monitor cytotoxicity in HEK293 cells - 0 hour (AID 1224869). Note: nearly all actives have a fitted effect of over 50% in size. Particulars: CellTox Green fluorescence; series mostly up to 76.8 µM. Summed up: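 Dead-cell fluorescence measured kinetically: asymmetric cyanine dye, HEK293, 600 cells/well, 5 h settle, 23 nL cpd/DMSO, 37 C, reads 0–40 h every 8 h.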
Assay [10] in a line: qHTS RealTime-Glo MT Cell Viability Assay in HepG2 cells - 40 hour (AID 1224870). Note: nearly all actives have a fitted effect of over 50% in size. Conditions: RealTime-Glo luminescence; series mostly up to 76.8 µM. Summed up: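 HepG2 cells (600/well) mixed with RealTime-Glo MT reagent, settled 5 h at 37 C/5% CO2 before compound addition. Nonlytic NanoLuc luminescence from viable-cell prosubstrate reduction read repeatedly during 40 h treatment at 37 C.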

Several values for one entry are separate records, joined by “and”; a condition that tells them apart may be missing. Equal values may be shown once. Inconclusive results are not listed. More than one record can exist for a structure, and the calls need not agree. Activity calls are given as the source filed them. Unless noted, calls come from the whole dose curve; as a rule, active = well fitted curve in the direction sought with a large enough effect in the repeat runs; inconclusive = weak or mixed curves; inactive = no such curve, though single readings can be large; an effect the other way counts as inactive or inconclusive.
% is set by controls: 0 for no effect and ±100 for the full control effect.

For `Oc1ccc(Cl)cc1Cl`, the Potency result in [1], in assay [2], in assay [4], in assay [5], in assay [7] and in [8] was “inactive” throughout. In addition, the Potency result in [9] and in [10] was “inactive” throughout. Also, the result in assay [3] was inactive. Moreover, the activity change, positive = activation in assay [6] is -0.925% (inactive) and -0.996% (inactive).
As for `C[N+](C)(C)C`, the Potency entry in [1], in assay [2], in assay [4], in assay [7], in [8] and in [9] was “inactive” in each case. In addition, in assay [10], the Potency result was “inactive”. For the same compound, the outcome in assay [3] was inactive.
With `N#CC(c1ccccc1)c1ccccc1`, the Potency result in assay [1], in assay [2], in assay [4], in assay [5], in assay [7] and in [8] was “inactive” in each case. Further, the Potency result in assay [9] and in assay [10] was “inactive” each time. Also, in [3], the outcome was inactive. For the same compound, the activity change, positive = activation in assay [6] is -14.8% (inactive) and -8.2% (inactive).
Consider `Cc1ccc(N=CN(C)C=Nc2ccc(C)cc2C)c(C)c1`, for which the Potency in assay [1] was 43.8 µM (active) and 30.9 µM (active) and inactive; in [4], 101 µM (active) and inactive; in assay [8], 43.8 µM (active) and 43.6 µM (active) and inactive. The Potency result in [2], in assay [7], in [9] and in assay [10] was “inactive” each time. Also, the result in [3] was inactive.
Regarding `Cc1cccc(N=Nc2ccc(N(C)C)cc2)c1`, the Potency entry in assay [1], in assay [2], in [5], in assay [7], in assay [9] and in assay [10] was “inactive” throughout. For the same compound, the outcome in [3] was inactive. In addition, the Potency in [4] was 101 µM (active). Moreover, the activity change, positive = activation in [6] is 234% (active) and 86.9% (active).
As to `CNC(=S)S`, the Potency entry in assay [1], in assay [2], in [4], in assay [7], in assay [8] and in assay [9] was “inactive” throughout. For the same compound, the Potency result in [10] was “inactive”. Moreover, in assay [3], the result was inactive.
Turning to `[CH3][Sn]([Cl])([Cl])[Cl]`, the Potency result in assay [1], in [2], in assay [4], in [7], in assay [8] and in assay [9] was “inactive” throughout. The Potency result in [10] is “inactive”. For the same compound, in assay [3], the outcome was inactive.
Consider `CC(C)Nc1nc(Cl)nc(NC(C)C)n1`, for which the Potency entry in assay [1], in [2], in [4], in assay [5], in assay [7] and in [8] was “inactive” in each case. The Potency entry in assay [9] and in assay [10] was “inactive” each time. Also, the result in [3] was inactive. Besides, the activity change, positive = activation in assay [6] is 1.71% (inactive) and -9.11% (inactive).
Take `Brc1ccc(Br)cc1`: the Potency result in assay [1], in assay [2], in assay [4], in assay [5], in assay [7] and in [8] was “inactive” in each case. In addition, the Potency result in assay [9] and in assay [10] was “inactive” throughout. For the same compound, the result in assay [3] was inactive. Further, the activity change, positive = activation in [6] is 7.62% (inactive) and 5.83% (inactive).
For the compound `Clc1cccc(Cl)c1`, the Potency result in assay [1], in assay [2], in assay [4], in assay [5], in assay [7] and in assay [8] was “inactive” throughout. Moreover, the Potency entry in [10] was “inactive”. Further, the result in assay [3] was inactive. For the same compound, the activity change, positive = activation in [6] is -0.0986% (inactive) and 9.44% (inactive).
Consider `N#Cc1cccnc1`, for which the Potency entry in assay [1], in [2], in assay [4], in [5], in assay [7] and in assay [8] was “inactive” in each case. Moreover, the Potency result in [9] and in [10] was “inactive” each time. In addition, the outcome in assay [3] was inactive. The activity change, positive = activation in assay [6] was 5.82% (inactive) and 1.56% (inactive).
For `CCCCOCCOC(C)=O`, the Potency result in assay [1], in assay [2], in [4], in [5], in assay [7] and in assay [8] was “inactive” each time. Moreover, the Potency result in [9] and in assay [10] was “inactive” in each case. The result in assay [3] was inactive. Further, the activity change, positive = activation in [6] is 1.87% (inactive) and 10.2% (inactive).
On to `c1ccc(C2CO2)cc1` (stereo not drawn), for which the Potency entry in [1], in assay [2], in assay [4], in assay [7], in [8] and in assay [9] was “inactive” in each case. In [10], the Potency entry was “inactive”. In assay [3], the outcome was inactive.
For the compound `ClCC(Cl)CCl`, the Potency entry in assay [1], in assay [2], in [4], in assay [5], in [7] and in assay [8] was “inactive” in each case. Further, the Potency entry in assay [9] and in [10] was “inactive” in each case. Moreover, in [3], the result was inactive. Moreover, the activity change, positive = activation in assay [6] was 8.78% (inactive) and 5.09% (inactive).
As to `C=C(C)C#N`, the Potency entry in [1], in assay [2], in assay [4], in [7], in [9] and in assay [10] was “inactive” throughout. For the same compound, in [3], the outcome was inactive. The Potency entry in assay [8] was “inactive and 5.49 µM (active)”.
Take `O=S(=O)(O)C(F)(F)C(F)(F)C(F)(F)C(F)(F)C(F)(F)C(F)(F)C(F)(F)C(F)(F)F`: the Potency in assay [1] was 33 µM (active) and 49 µM (active) and 12.3 µM (active). For the same compound, the Potency entry in assay [2], in [4], in [5], in assay [7], in assay [8] and in assay [10] was “inactive” in each case. For the same compound, the outcome in [3] was inactive. The activity change, positive = activation in assay [6] is -7.99% (inactive) and -0.0044% (inactive) and -21.1% (inactive).
With `O=NN1CCOCC1`, the Potency result in assay [1], in assay [2], in [4], in assay [7], in assay [9] and in assay [10] was “inactive” each time. Besides, in assay [3], the result was inactive. Besides, the Potency result in assay [8] was “inactive and 2.19 µM (active)”.
As to `CCNCC`, the Potency entry in assay [1], in assay [2], in assay [4], in assay [5], in assay [7] and in assay [8] was “inactive” in each case. The Potency entry in [9] and in assay [10] was “inactive” in each case. The activity change, positive = activation in assay [6] was 1.09% (inactive) and 1.12% (inactive).
In the case of `CCCCOC(=O)COC(=O)c1ccccc1C(=O)OCCCC`, the Potency entry in [1], in assay [2], in assay [4], in assay [5], in assay [7] and in assay [8] was “inactive” in each case. For the same compound, the Potency result in [10] was “inactive”. The activity change, positive = activation in [6] was 4.38% (inactive) and 0.695% (inactive).
Take `COc1ccc(C=O)cc1OC`: the Potency entry in assay [1], in assay [2], in assay [4], in assay [5], in [7] and in assay [8] was “inactive” each time. Moreover, in assay [10], the Potency result was “inactive”. Moreover, the activity change, positive = activation in [6] is -3.94% (inactive) and -4.02% (inactive).
